High-throughput results from PubChem.
An excerpt weighted towards active compounds, which were near 19% of everything screened.
IL1B secr inh – inflammasome signaling inhibition, IL-1 beta readout; activity change, % at 57.5 µM; THP-1 LPS/ATP IL-1B secretion, AlphaLISA, 16 h; stronger effect = lower value; 360,000 tested, 4.7% active; in the data active means activity change below about -50%; inconclusive means mostly about -30% to -49%
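THP-1 cells pretreated 1 hr with compounds (up to 57.5 uM final), then stimulated with LPS (250 ng/mL final) plus ATP (1.25 mM final); secreted IL-1B measured by AlphaLISA after 16 hr, decreased signal indicating inhibition.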
TDP1 cell CPT – DT40-hTDP1 cell growth loss with CPT; chicken DT40 Tdp1-/-;hTDP1 cells + 20 nM CPT, ATP luminescence, 48 h; 420,000 tested, 12% active; AID 686979; Potency, µM (highest dose often 46.2 µM), for the others: at the top dose activity change, negative = growth inhibition, hits mostly inhibitors; further: potency means the concentration at half of the fitted maximal effect; nearly all actives have a fitted effect of over 55% in size
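Cell growth measured by CellTiter-Glo luminescence after a minimum 48 h, 37 C compound exposure with 20 nM CPT in Tdp1-knockout DT40 cells stably expressing hTDP1, seeded 400/well; qHTS titration format.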
HT1080 IDH1KD tx – toxicity to HT-1080 IDH1 knockdown cells (counter line). HT-1080 IDH1 knockdown viability, ATP luminescence, 48 h. Potency, µM (series often up to 46.1 µM), for the others: at the highest dose activity, negative = toxicity, usual class: cytotoxic. 360,000 tested, 2% active;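 further: potency means the concentration at half of the fitted maximal effect; 0% = DMSO wells and -100% = cell-free medium wells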
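After a 2 h attachment period, IDH1KD HT-1080 cells took pin-transferred compound for 48 h at 37 °C; ATP-based luminescence after 10 min room-temperature reagent incubation reported viability.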
TDP1 cell noCPT – qHTS for Inhibitors of human tyrosyl-DNA phosphodiesterase 1 (TDP1): qHTS in cells in absence of CPT; Potency, µM (doses to about 46.2 µM), without a hit: top-dose activity change, negative = growth inhibition, usual class: inhibitors; 420,000 tested, 15% active; DT40 Tdp1-/- hTDP1 cells, no CPT, ATP luminescence, 48 h; further: potency means the concentration at half of the fitted maximal effect; nearly all actives have a fitted effect of over 55% in size
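Readout: luminescence from CellTiter-Glo after 30 min in the dark at RT. Cells: DT40 Tdp1-/- with stable hTDP1, 400/well. Exposure: compounds alone, ≥48 hr, 37 °C.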
HT1080NT lethal – kills 2HG-producing HT-1080-NT fibrosarcoma cells. HT-1080-NT fibrosarcoma viability, CellTiter-Glo ATP luminescence, 48 h. Potency, µM (titrated, usually from 46.1 µM), for the others: top-dose activity, negative = less viability, most hits filed as cytotoxic. 360,000 tested, 1.6% active. AID 686970;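 further: NT is the 2HG producing partner of a matched IDH1 knockdown line; potency means the concentration at half of the fitted maximal effect; 0% = DMSO-treated cells and -100% = media-only wells without cells; nearly all actives have a fitted effect of over 55% in size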
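A 48-hour cytotoxicity screen used HT-1080-NT cells plated 2 hours before compound delivery. ATP-based CellTiter-Glo luminescence measured viability, normalized to DMSO and no-cell controls.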
* = called active by the depositor; ? = inconclusive; . = no result shown; [ ] = remark or other dose. Unless noted, the call rests on the fitted dose curve; in most records, active means well fitted curve in the direction sought with a large enough effect; inconclusive means small, poorly fitted or top-dose-only effect, or another doubt; inactive means no such curve, though single readings can be large; an effect the other way counts as inactive or inconclusive. Unless noted, on the % scale 0 is the no-effect control and ±100 the full control effect.

SMILES	IL1B secr inh	TDP1 cell CPT	HT1080 IDH1KD tx	TDP1 cell noCPT	HT1080NT lethal
CCN1C(=O)[C@H]2[C@@H](c3ccc(C)cc3)N3C(=O)N(c4ccc(C(F)(F)F)cc4)C(=O)[C@@]3(CC(C)C)[C@H]2C1=O	2	?	-19%	16µM*	0%
COc1ccc2c(c1)c1c(c(=O)n(CCc3ccccc3)c(=O)n1Cc1ccc(Cl)cc1)n2C	.	1%	.	-9%	.
COc1ccccc1C(N)=S	23	0%	6%	-8%	1%
COc1ccc(C(=O)N2CCCC2(C#N)c2ccccc2)cc1[N+](=O)[O-] (stereo not given)	0	18µM*	-1%	10µM*	5%
OC(c1ccc2c(c1)OCO2)c1ncc(-c2ccc(Cl)cc2)[nH]1 (stereo not given)	-6	?	-21%	?	-16%
O=C1c2cccc3c(N4CCCCC4)ccc(c23)C(=O)N1c1ccccc1O	-25	13µM*	-8%	21µM*	-10%
O=c1sc(/C=N/Nc2ccccc2)c(Cl)n1Cc1ccccc1	-19	-8%	13µM*	-22%	15µM*
O=C(NC(Cc1ccccc1)C(=O)N1CCN(S(=O)(=O)c2ccccc2)CC1)c1ccccc1 (stereo not given)	-10	?	-1%	-29%	-1%
N/C(=N\O)c1ccccc1N1CCCCC1	3	-25%	8%	-17%	10%
COc1ccc(OCC(O)Cn2c(NCCO)nc3c2c(=O)n(C)c(=O)n3C)cc1 (stereo not given)	.	9.2µM*	.	10µM*	.
Cc1ncc(CN2CCCC(C(=O)Nc3ccc(-c4cccc(F)c4)cc3)C2)cn1 (stereo not given)	-87*	15µM*	?	?	-29%
O=C(c1ccc(Cn2cc(Br)cn2)cc1)N1CCN(c2ccccc2)CC1	-11	15µM*	?	16µM*	?
CCCC(=O)OC1CC(C)N(C(=O)c2ccccc2)c2ccc(C)cc21 (stereo not given)	3	?	-4%	23µM*	1%
CCOCCCNC(=O)/C(C#N)=C/c1ccc(-c2ccc(S(=O)(=O)N3CCOCC3)cc2)o1	5	12µM*	-1%	8.2µM*	-13%
CCC1CCCCN1C(=O)CSc1nc(N)cc(N)n1 (stereo not given)	19	-14%	7%	-25%	2%
CCCOC(=O)NC1CCS(=O)(=O)C1 (stereo not given)	-9	4%	10%	-2%	7%
Cc1ccc(-c2cc3nc(-c4ccccc4)cc(N4CCC5(CC4)OCCO5)n3n2)cc1	0	16µM*	8%	18µM*	-3%
CC(C)(C)C(=O)NCCCc1nc2ccccc2n1CCCOc1ccc(Cl)cc1	-74*	6.5µM*	?	8.2µM*	?
CN1CCCC(C(=O)Nc2cccc(Cl)c2)CC1 (stereo not given)	12	6%	17%	-2%	14%
CC(=O)c1ccc(S(=O)(=O)NCCC(=O)NCCc2c[nH]c3ccccc23)cc1	0	?	2%	?	2%
NS(=O)(=O)c1ccc(NC(=S)Nc2nn(Cc3ccc(Cl)cc3Cl)cc2Cl)cc1	-18	?	-12%	?	-3%
Cc1ccc(-c2nnc(Nc3cccc(O)c3)c3ccccc23)cc1S(=O)(=O)N1CCCCC1	.	18µM*	.	-102%	.
Cc1cccc(NC(=O)CSC2=Nc3ccccc3C3=NC(CCC(=O)NCc4ccc(F)cc4)C(=O)N23)c1 (stereo not given)	.	-29%	.	?	.
COC(=O)C1CCCCN1Cc1ccc2c(c1)CN(C(=O)c1ccc(F)cc1)CCO2 (stereo not given)	.	-4%[9.04 µM]	.	-16%	.
COc1ccc(-c2ccc(CN3C(C(C)C)C(=O)N(Cc4cn(CCC5OCCCO5)nn4)CCS3(=O)=O)cc2)cc1OC (stereo not given)	-3	?	6%	?	-7%
COc1ccc(NC(=O)CSC2=Nc3ccccc3C3=NC(CC(=O)NCc4ccc(F)cc4)C(=O)N23)cc1 (stereo not given)	.	-7%	.	-15%	.
COc1ccc(NC(=O)C[C@H]2C(=O)N(c3ccc(OC)cc3)C[C@@H]2c2ccc(Br)cc2)cc1	-26	?	-7%	23µM*	-5%
CCOC(=O)C1(Cc2cccc(F)c2)CCN(Cc2cn(CC)nc2C)CC1	-20	1%	-12%	?	4%
O=S(=O)(N/N=C/c1cccc(OC2CSC2)c1)c1ccccc1	4	16µM*	-5%	?	3%
